Assay results taken from PubChem BioAssay (NCATS).
Inconclusive results are not listed. The source made the active and inactive calls. The call rests on the fitted dose curve; in most records, active means well fitted cell-killing curve with a large enough effect; inconclusive means small, poorly fitted or top-dose-only effect, or effect the other way; inactive means no such curve, though single readings can be large or run the other way.

Experiments:
[1] = Quantitative High-Throughput drug screen in 47 multiple myeloma cell lines against the NCATS MIPE library collection: PCM6_Riken cell viability assay (AID 1919870); further: nearly all actives have a fitted effect of over 30% in size
In short: (§1)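 Viability after 48 h drug exposure was measured as ATP-dependent luminescence. Cells, 500 per well, sat at 37 °C under 5% CO2; DMSO wells set 100%, media-only wells 0%.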

[2] = Quantitative High-Throughput drug screen in 47 multiple myeloma cell lines against the NCATS MIPE library collection: RPMI8226_ATCC cell viability assay (AID 1919871); further: nearly all actives have a fitted effect of over 30% in size
In short: as §1

[3] = Quantitative High-Throughput drug screen in 47 multiple myeloma cell lines against the NCATS MIPE library collection: OPM2_DSMZ cell viability assay (AID 1919872); further: nearly all actives have a fitted effect of over 30% in size
In short: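 Relative luminescence from CellTiter-Glo served as the viability signal, referenced to DMSO-treated (100%) and cell-free medium (0%) controls. Treatment lasted 48 hours at 37C with 500 cells per well.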

[4] = Quantitative High-Throughput drug screen in 47 multiple myeloma cell lines against the NCATS MIPE library collection: KMS11_JCRBsus cell viability assay (AID 1919873); further: nearly all actives have a fitted effect of over 50% in size
In short: as §1

[5] = Quantitative High-Throughput drug screen in 47 multiple myeloma cell lines against the NCATS MIPE library collection: KMS28BM_JCRB cell viability assay (AID 1919874); further: nearly all actives have a fitted effect of over 35% in size
In short: as §1

Measured: Potency
Potency means the concentration at half of the fitted maximal effect.

CC(C)(O)CC[C@@H](O)[C@](C)(O)[C@H]1CC[C@@]2(O)C3=CC(=O)[C@@H]4C[C@@H](O)[C@@H](O)C[C@]4(C)[C@@H]3CC[C@]12C
inactive: [1] | [2] | [3]

O=C1NC(=O)[C@@H](c2cn3c4c(cccc24)CCC3)[C@H]1c1c[nH]c2ccccc12
active: [1] 5.9 µM | [2] 16.6 µM | [3] 1.32 µM | [4] 0.118 µM

C[C@@H](Cc1cc2c(c(C(N)=O)c1)N(CCCO)CC2)NCCOc1ccccc1OCC(F)(F)F
not listed: [5]
inactive: all other assays above

CC(=O)ON=C1C(c2c(O)[nH]c3cc(Br)ccc23)=Nc2ccccc21
active: [1] 2.96 µM | [2] 16.6 µM | [3] 18.7 µM

C[C@H](NCc1ccc(OCc2cccc(F)c2)cc1)C(N)=O
active: [1] 2.09 µM | [2] 16.6 µM | [3] 11.8 µM | [4] 7.43 µM | [5] 5.9 µM

O=C(C=CC=Cc1ccc2c(c1)OCO2)N1CCCCC1
active: [2] 3.72 µM
inactive: [1] | [3] | [4]

COc1cc(C=CC(=O)CC(=O)C=Cc2ccc(O)c(OC)c2)ccc1O
active: [1] 9.59 µM | [2] 30.3 µM | [3] 21.5 µM | [4] 8.55 µM | [5] 10.8 µM

CC(=O)O[C@H]1C[C@@H]2CC[C@H]3[C@H]4C[C@H]([N+]5(C)CCCCC5)[C@@H](OC(C)=O)[C@@]4(C)CC[C@@H]3[C@@]2(C)C[C@H]1[N+]1(C)CCCCC1
inactive: all assays above

Cc1ccc(O)c(C(CCN(C(C)C)C(C)C)c2ccccc2)c1 (centres undefined)
not listed: [5]
inactive: all other assays above

CCCNC(=O)[C@H]1O[C@H]1C(=O)N[C@H](C(=O)N1CCC[C@@H]1C(=O)OC)C(C)CC (some centres undefined)
active: [1] 16.6 µM | [2] 20.9 µM | [3] 11.8 µM | [4] 23.5 µM | [5] 7.43 µM

CC(Oc1ccc(O)cc1)(P(=O)(O)O)P(=O)(O)O
not listed: [5]
inactive: all other assays above

CC[C@]12C=CCN3CC[C@@]4(c5cc([C@@]6(C(=O)OC)C[C@H]7C[C@@H](C(C)(F)F)CN(Cc8c6[nH]c6ccccc86)C7)c(OC)cc5N(C)[C@H]4[C@@](O)(C(=O)OC)[C@H]1OC(C)=O)[C@@H]32
active: [1] 0.0105 µM | [2] 0.166 µM | [3] 0.0118 µM | [4] 0.0026 µM

CCc1cnn2c(NCc3ccc[n+]([O-])c3)cc(N3CCCC[C@@H]3CCO)nc12
active: [1] 0.0105 µM | [2] 0.0372 µM | [3] 0.0296 µM | [4] 0.0209 µM | [5] 0.0296 µM

CC1(C)CC(O)CC(C)(C)N1[O]
not listed: [5]
inactive: all other assays above

COc1cc(C)c(Sc2cnc(NC(=O)c3ccc(CNC(C)C(C)(C)C)cc3)s2)cc1C(=O)N1CCN(C(C)=O)CC1 (centres undefined)
active: [1] 18.7 µM | [2] 16.6 µM | [3] 20.9 µM | [4] 5.9 µM | [5] 13.2 µM

COC(=O)C=CC(=O)OC
active: [1] 3.32 µM
inactive: all other assays above

C[C@@H]1CC[C@@]2(OC1)OC1CC3C4CC=C5CC(O)CCC5(C)C4CCC3(C)C1[C@@H]2C (some centres undefined)
inactive: all assays above

CC(=O)OC[C@@H]1O[C@@H](n2ccc(=O)[nH]c2=O)[C@H](OC(C)=O)[C@H]1OC(C)=O
inactive: all assays above

COc1cccc2c1C(=O)c1c(O)c3c(c(O)c1C2=O)C[C@@](O)(C(C)=O)C[C@H]3O[C@H]1C[C@H](N)[C@H](O)[C@H](C)O1
active: [1] 0.0296 µM | [2] 0.235 µM | [3] 0.166 µM | [4] 0.0935 µM | [5] 0.0296 µM

CC(C)(C)c1nc2c3cc[nH]c(=O)c3c3cc(F)ccc3c2[nH]1
active: [1] 0.743 µM | [2] 2.96 µM | [3] 1.66 µM | [4] 0.662 µM | [5] 2.09 µM

Cc1noc(-c2ccc(CSCCC(=O)O)cc2)c1NC(=O)OC(C)c1ccccc1Cl (centres undefined)
inactive: all assays above

CC(=O)N1CCN(c2ccc(OCc3nn(C)c(C)c3-c3cccc4c(CCCOc5cccc6ccccc56)c(C(=O)O)n(Cc5cccnc5)c34)cc2)CC1
active: [1] 1.18 µM | [2] 23.5 µM | [3] 23.5 µM | [4] 0.105 µM | [5] 0.0235 µM

O=C(C[C@@H]1CC=CCCC(=O)O[C@H](c2ccccc2)CNC1=O)NCc1ccc(Cl)cc1
active: [1] 5.9 µM
inactive: all other assays above

C=CC(=O)N1CCc2ccc(-n3c(=O)ccc4cnc5ccc(-c6cnn(C)c6)cc5c43)cc21
active: [1] 1.66 µM | [2] 1.05 µM | [3] 2.35 µM | [4] 0.418 µM | [5] 2.96 µM

COc1cccc2c1C(=O)c1c(O)c3c(c(O)c1C2=O)C[C@@](O)(C(=O)CO)C[C@@H]3O[C@H]1C[C@H](N)[C@@H](O)[C@H](C)O1
active: [1] 0.209 µM | [2] 0.935 µM | [3] 2.09 µM | [4] 0.935 µM | [5] 0.418 µM

O=C(NNC(=O)c1ccc(CNS(=O)(=O)c2ccc(F)c(Cl)c2)cc1)c1ccccc1
inactive: all assays above

O=c1[nH]c(=O)n([C@H]2C[C@@H](O)[C@@H](CO)O2)cc1C=CBr
inactive: all assays above

COc1cc(OC)c(C=CS(=O)(=O)Cc2ccc(OC)c(NCC(=O)O)c2)c(OC)c1
active: [1] 0.418 µM | [2] 1.66 µM | [3] 0.372 µM | [4] 0.0935 µM | [5] 0.132 µM

CCN(CC)CCNC(=O)c1c(C)[nH]c(C=C2C(=O)Nc3ccc(F)cc32)c1C
active: [1] 1.52 µM | [2] 10.8 µM | [3] 6.05 µM | [4] 1.52 µM | [5] 5.4 µM

C[C@@H](Oc1ccc2[nH]nc(C=Cc3cnn(CCO)c3)c2c1)c1c(Cl)cncc1Cl
active: [1] 4.18 µM | [2] 1.32 µM | [3] 0.296 µM | [4] 0.148 µM | [5] 1.18 µM

O=C(C=Cc1ccc(CN(CCO)CCc2c[nH]c3ccccc23)cc1)NO
active: [1] 0.132 µM | [2] 0.235 µM | [3] 0.209 µM | [4] 0.0526 µM | [5] 0.0526 µM

CON=C(C(=O)N[C@@H]1C(=O)N2C(C(=O)O)=C(Cn3ccc(=N)n3CCO)CS[C@H]12)c1csc(N)n1
inactive: all assays above

CS[C@H]1SC[C@@H]2C(=O)N(C)[C@H](C(C)C)C(=O)OC[C@H](NC(=O)c3cnc4ccccc4n3)C(=O)N[C@H](C)C(=O)N(C)[C@@H]1C(=O)N(C)[C@H](C(C)C)C(=O)OC[C@H](NC(=O)c1cnc3ccccc3n1)C(=O)N[C@H](C)C(=O)N2C
active: [1] 0.001 µM | [2] 0.0105 µM | [3] 0.0083 µM | [4] 0.0033 µM | [5] 0.0017 µM

Cc1cnc(Nc2ccc(CN3CCOCC3)cc2)nc1Nc1cccc(S(=O)(=O)NC(C)(C)C)c1
active: [1] 5.26 µM | [2] 4.18 µM | [3] 4.69 µM | [4] 1.18 µM | [5] 4.69 µM

CN(C)c1ccc(C(=O)NCCCCCCC(=O)NO)cc1
active: [1] 0.662 µM | [2] 1.87 µM | [3] 0.935 µM | [4] 0.743 µM | [5] 0.526 µM

CC(C)C[C@H](NC(=O)[C@@H](NC(=O)c1cccc(-c2ccccc2)n1)[C@@H](C)O)B(O)O
active: [1] 0.0235 µM | [2] 0.0526 µM | [3] 0.0418 µM | [4] 0.0132 µM | [5] 0.0148 µM

C=CC(=O)Nc1cccc(Nc2nc(NC3CCC(N(C)C)CC3)nc3c2ncn3C(C)C)c1 (centres undefined)
active: [1] 0.209 µM | [2] 1.05 µM | [3] 1.87 µM | [4] 0.372 µM | [5] 0.209 µM

COc1cc([C@@H]2c3cc4c(cc3[C@H](O)[C@H]3COC(=O)[C@@H]23)OCO4)cc(OC)c1OC
active: [1] 0.332 µM | [2] 0.469 µM | [3] 0.148 µM | [4] 0.0296 µM | [5] 0.0418 µM

C[C@H]1COc2c(N3CCN(C)CC3)c(F)cc3c(=O)c(C(=O)O)cn1c23
inactive: all assays above

CCC[C@H]1C[C@H](C(=O)N[C@@H]([C@@H]2O[C@@H](SC)[C@@H](O)[C@@H](O)[C@@H]2O)[C@H](C)Cl)N(C)C1
inactive: all assays above

Cc1ccc2nc(NCCN)c3ncc(C)n3c2c1
active: [1] 2.64 µM | [2] 6.62 µM | [3] 11.8 µM | [4] 3.72 µM | [5] 6.62 µM

COc1ccc2c(c1OC)C(=O)OC2[C@H]1c2c(cc3c(c2OC)OCO3)CCN1C (some centres undefined)
active: [1] 0.469 µM | [2] 3.72 µM | [3] 0.0662 µM | [4] 0.0264 µM | [5] 0.0209 µM

COc1ccc(S(=O)(=O)Nc2cc(-c3c(O)ccc4ccccc34)c(O)c3ccccc23)cc1
active: [1] 5.26 µM | [2] 23.5 µM | [3] 11.8 µM | [4] 3.32 µM | [5] 3.72 µM

Oc1ccc(-c2ccc(-c3cc(Nc4cccc(CNC5CC5)c4)n[nH]3)cc2)c(O)c1
active: [1] 0.59 µM | [2] 9.35 µM | [3] 4.69 µM | [4] 1.32 µM | [5] 1.32 µM
